Laboratory results from ChEMBL document CHEMBL4513216, “Probing the Open Global Health Chemical Diversity Library for Multistage-Active Starting Points for Next-Generation Antimalarials” (ACS Infect Dis, 2020).
The whole screen tested about 68,000 compounds, of which about 2,700 (4%) showed an effect of 50% or more. The entries come from a sample that favours strong results as a whole.

Test system: Plasmodium berghei
Assay: Screen against P. berghei liver stage (PbLuc), transformed with Luciferase, at 2uM
Assay type: functional, HepG2
Details: tested at 2 uM

Going from `Cc1cc(CN2C[C@@H]3CC[C@H]2CN(C2Cc4ccccc4C2)C3)on1` to `CC(=O)N[C@@H]1CN(C2CCN(c3ccccc3F)CC2)C[C@H]1C(C)C`, the INHIBITION falls from 17.28% to 7.67%.

Going from `CCC(NCc1ccccc1)c1ccccc1OCC(=O)NC` (stereo not drawn) to `O=C(Nc1ccccn1)NC(CCCO)c1ccccc1` (stereo not drawn), the INHIBITION falls from -3.09% to -67.62%.

Going from `COc1ccc(N2CCC(N(C)C(=O)C(C)SC)CC2)cc1` (stereo not drawn) to `CCOC(C)C(=O)N(C)C1CCN(c2ccc(OC)cc2)CC1` (stereo not drawn), the INHIBITION rises from 27.5% to 73.09%.

Going from `COc1ccc(N2CCC(NC(=O)c3ccc(C#N)cc3)CC2)cc1` to `COc1ccc(N2CCC(N(C)C(C)C(=O)N(C)C)CC2)cc1` (stereo not drawn), the INHIBITION falls from 45.62% to -2.89%.

First: CC(=O)N[C@@H]1CN(C2CCN(c3cccc(Cl)c3)CC2)C[C@H]1C(C)C
Second: COc1cccc(N2CCC(N3C[C@@H](NC(C)=O)[C@H](C(C)C)C3)CC2)c1
The INHIBITION of the first is lower: 21.97% for the first, 52.98% for the second.

First: CC(=O)N[C@@H]1CN(C2CCN(c3cccc(C)c3C)CC2)C[C@H]1C(C)C
Second: COc1ccc(N2CCC(N3C[C@H](NC(C)=O)[C@@H](C(C)C)C3)CC2)cc1
The INHIBITION of the first is lower: 29.13% for the first, 55.36% for the second.

Compared with `O=C(NCC1(c2ccc(F)cc2)CCCC1)N1CCOC(CO)C1` (stereo not drawn), `Cc1ccc(-c2cc(CNC(=O)N3CCC(O)CC3)on2)cc1` is lower in INHIBITION: 12.41% for the first, -5.7% for the second.

Compared with `Cn1ncnc1-c1ccnc(N2CCC(C(O)c3cccs3)CC2)n1` (stereo not drawn), `CN(C)c1ccnc(N2CCC(NCCOc3ccccc3)CC2)n1` is lower in INHIBITION: 39.98% for the first, -55.42% for the second.

Going from `Fc1cccc(N2CCCC3(CN(Cc4cccnc4)CCO3)C2)c1` (stereo not drawn) to `c1cncc(CN2CCC(c3ccc4c(c3)OCO4)CC2)c1`, the INHIBITION rises from -18.59% to 17.24%.

First: O=c1[nH]c2ccccc2c2c1CCO2
Second: O=C1CO[C@H]2CN(S(=O)(=O)c3ccccc3)C[C@H]2N1Cc1ccccc1
The INHIBITION of the first is lower: -66.7% for the first, 15.98% for the second.

Going from `Cc1ccc(CN2CC[C@H]3OCC[C@@]3(COCC(=O)N(C)C)C2)s1` to `Cc1ccc(CN2Cc3c(C(=O)N4CCCC4)nn(C)c3C2)s1`, the INHIBITION falls from -14.52% to -64.97%.

First: CCc1ccc(CN2CCCC(CO)(CCOC)C2)cc1 (stereo not drawn)
Second: N#Cc1ccc(CNCC2CCN(CCO)CC2)cc1
The INHIBITION of the first is higher: 22.74% for the first, 1.07% for the second.

First: CCN(CC)C(=O)[C@@H]1C[C@H](N)CN1C(=O)c1cc2c([nH]c1=O)CCC2
Second: CCN(CC)C(=O)[C@@H]1C[C@@H](N)CN1C(=O)c1cc2c([nH]c1=O)CCC2
The INHIBITION of the first is lower: 22.89% for the first, 56.16% for the second.

Going from `CC(C)NC(=O)[C@@H]1C[C@H](N)CN1C(=O)c1cc2c([nH]c1=O)CCCC2` to `Cc1nc(C(C)C)sc1C(=O)N1CCN(C2CCSCC2)CC1`, the INHIBITION rises from -34.26% to 18.77%.

Compared with `CCN1CC2(CCC1=O)CCN(CCc1nccn1C)CC2`, `c1cc(CN2CCC3(CC2)COC(COCC2CC2)C3)ccn1` (stereo not drawn) is higher in INHIBITION: 25.65% for the first, 55.57% for the second.

Compared with `CNc1nnc(CCn2nc(C)c(Br)c2C)s1`, `Cc1nn(C)c(C)c1C1CCCN1CC(=O)NCc1ccccn1` (stereo not drawn) is lower in INHIBITION: 6.05% for the first, -29.54% for the second.

Compared with `CC(C)(C)CC(=O)NC[C@H]1OC[C@@H](NCc2ccccn2)[C@@H]1O`, `CN(CCc1ccccn1)C(=O)c1cn2c(n1)CNCC2` is higher in INHIBITION: 16.43% for the first, 25.55% for the second.

Going from `CC(C)=CCS(=O)(=O)Cc1ccn(-c2cccc(F)c2)n1` to `CCS(=O)(=O)Cc1ccn(-c2cccc(F)c2)n1`, the INHIBITION falls from 58.14% to 6.82%.

First: CN(C)C(=O)CS(=O)(=O)Cc1ccn(-c2cccc(F)c2)n1
Second: O=C(Cc1cccc(F)c1)NCCNCC1CNc2ccnn2C1 (stereo not drawn)
The INHIBITION of the first is lower: -19.29% for the first, -7.45% for the second.

Compared with `CCCNC(=O)CNc1cc(C#N)ccc1OCC`, `COCCNC(=O)CCNc1cc(C)nc(-c2ccncc2)n1` is higher in INHIBITION: -19.76% for the first, 69.06% for the second.

Going from `Cn1ncc(C(=O)O)c1C(=O)Nc1nc2ccc(Br)cc2s1` to `CN(CC(=O)Nc1ccc(Br)cn1)C(=O)C(C)(C)C`, the INHIBITION rises from 3.27% to 8.42%.

First: Cc1[nH]c2ccc(CNc3cc(C(=O)NC(C)C)ccn3)cc2c1C
Second: COCCCn1cnnc1C(C)NC(=O)c1[nH]c2ccc(C)cc2c1C (stereo not drawn)
The INHIBITION of the first is lower: 15.46% for the first, 23.6% for the second.

Compared with `O=C1CO[C@@H]2CN(S(=O)(=O)c3ccccc3)C[C@H]2N1CC1CC1`, `O=C1CO[C@H]2CN(S(=O)(=O)c3ccccc3)C[C@H]2N1c1ccccc1` is higher in INHIBITION: -30.12% for the first, 53.27% for the second.

Compared with `CC(C)c1noc(C[S+]([O-])CC(=O)Nc2cc(F)ccc2F)n1` (stereo not drawn), `COC(=O)C(NC(=O)CC(C)C)c1cc(F)ccc1F` (stereo not drawn) is higher in INHIBITION: 12.35% for the first, 29.12% for the second.

Going from `CC(NC1CCN(CCS(C)(=O)=O)CC1)c1ccc(Cl)cc1` (stereo not drawn) to `COCCN1CCC(c2cncc(-c3cccc(Cl)c3)n2)CC1`, the INHIBITION rises from -26.72% to 32.39%.

Compared with `Cc1cc(NCCC(=O)NC2CCCC2)nc(-c2ccncc2)n1`, `Cc1cc(NCCC(=O)NC(C)C)nc(-c2ccncc2)n1` is higher in INHIBITION: -82.36% for the first, -1.96% for the second.

Going from `O=S(=O)(NCC1(O)CCCC1)c1ccccc1Br` to `Cn1cnc(S(=O)(=O)N2CC3(CCN(c4ccccc4)C3)C2)c1`, the INHIBITION falls from 32.07% to 15.42%.

Compared with `Cc1noc(C)c1C(=O)N1Cc2ncn(C)c2C(COCC(C)C)C1` (stereo not drawn), `CC(C)c1nccn1CCC(=O)N1CCCC1c1cccn1C` (stereo not drawn) is lower in INHIBITION: 25.92% for the first, 22% for the second.

Compared with `Cc1ncncc1-c1ccnc(N(C)C)n1`, `CN(C)c1nccc(-c2cnc(N(C)C)[nH]c2=O)n1` is higher in INHIBITION: 22.5% for the first, 51.32% for the second.

First: CN(C)c1nccc(-c2c[nH][nH]c2=O)n1
Second: CC(c1ccncc1)n1cc2nc(N(C)C)[nH]cc-2c1=O (stereo not drawn)
The INHIBITION of the first is lower: 3.97% for the first, 20.82% for the second.

First: CN(Cc1ccc2nonc2c1)C(=O)CCc1cc2n(n1)CCCNC2
Second: CN(CCCc1ccccc1)C(=O)c1cn2c(n1)CNCC2
The INHIBITION of the first is higher: -3.87% for the first, -12.28% for the second.

Compared with `CCN(Cc1ccncc1)C1CCCN(C/C=C/c2ccc(F)cc2)C1` (stereo not drawn), `CCN(Cc1ccncc1)C1CCCN(Cc2ccc(F)cc2Cl)C1` (stereo not drawn) is higher in INHIBITION: 27.95% for the first, 32.26% for the second.

First: CCN(Cc1ccncc1)C1CCCN(Cc2ccc(F)cc2OC)C1 (stereo not drawn)
Second: c1cc(CN2CCC3(CCOCC3COCC3CC3)CC2)ccn1 (stereo not drawn)
The INHIBITION of the first is higher: 51.42% for the first, 50.17% for the second.

Compared with `O=C1CC(N2CCN(c3ccccc3O)CC2)C(=O)N1Cc1cccs1` (stereo not drawn), `O=C(N1CCCC1)N1CCC2(CC1)C(=O)N(CC1CC1)c1ccccc12` is higher in INHIBITION: 19.62% for the first, 31.5% for the second.

Going from `CC1CCN(C(=O)Cn2cc(I)cn2)CC1` to `CC1CCCN(C(=O)Cn2cc(I)cn2)C1` (stereo not drawn), the INHIBITION falls from 66.74% to 37.18%.

First: O=C(Cn1cc(I)cn1)N1CCCC1
Second: Cn1nccc1C1CCN(CC(=O)NCC2CC2)CC1
The INHIBITION of the first is higher: 34.34% for the first, 7.71% for the second.

Compared with `O=C(Nc1cccnc1-n1cc(Cl)cn1)C1CC1`, `O=C(c1cc(C2CC2)on1)N1C[C@@H]2COC[C@]2(COc2cccnc2)C1` is higher in INHIBITION: -43.89% for the first, 22.68% for the second.

Compared with `Cc1cc(C)n(CC2CN(Cc3nc(C4CC4)no3)CCO2)n1` (stereo not drawn), `Cc1ccc(-n2ccnc2-c2cn(C3CCNCC3)nn2)c(Cl)c1` is lower in INHIBITION: 37.31% for the first, 36.26% for the second.

Going from `CN(C)C(=O)N1CC[C@@H](O)[C@@H]1Cc1ccccc1` to `CN(CCSc1ccccc1)C(=O)c1cn2c(n1)CNCC2`, the INHIBITION rises from 48.52% to 54.29%.

Compared with `O=C([C@H]1CCCO1)N1CCC2(CC1)C(=O)N(CC1CC1)c1ccccc12`, `CC(=O)N1CCC2(CC1)C(=O)N(CC1CC1)c1ccccc12` is lower in INHIBITION: 58.95% for the first, 24.15% for the second.

Going from `O=C(N[C@H]1CN(Cc2ccsc2)[C@@H]2CCCO[C@H]12)C1CC1` to `c1cc(CN2CCC3(CC2)COC(COCC2CC2)C3)cs1` (stereo not drawn), the INHIBITION falls from -1.33% to -9.14%.

Going from `Cc1cc2nc(-c3cn(C4CCNCC4)nn3)[nH]c2cc1C` to `Cc1ccc2[nH]c(-c3cn(C4CCNCC4)nn3)nc2c1C`, the INHIBITION rises from 28.14% to 68.42%.

Compared with `Cc1cccc2[nH]c(-c3cn(C4CCNCC4)nn3)nc12`, `Cc1c(C)c(C)c2[nH]c(-c3cn(C4CCNCC4)nn3)nc2c1C` is lower in INHIBITION: 57.92% for the first, 52.66% for the second.

First: COc1cccc(CCn2ccnc2-c2cn(C3CCNCC3)nn2)c1
Second: Clc1ccccc1CCn1ccnc1-c1cn(C2CCNCC2)nn1
The INHIBITION of the first is higher: -14.82% for the first, -30.83% for the second.

Compared with `OCCc1ccccc1-n1ccnc1-c1cn(C2CCNCC2)nn1`, `CSc1ccccc1-n1ccnc1-c1cn(C2CCNCC2)nn1` is higher in INHIBITION: 5.78% for the first, 14.55% for the second.

Going from `CN(C)C(=O)c1cccnc1SCc1ccccc1Cl` to `O=C(NCc1cc(-c2ccccc2)no1)NC1CCCCNC1=O` (stereo not drawn), the INHIBITION rises from 17.31% to 65.38%.

Going from `O=C(CC1CCN(c2cccnn2)CC1)Nc1cccnc1` to `O=C(CC1CCN(c2cccnn2)CC1)Nc1nncs1`, the INHIBITION falls from 50.17% to -24.13%.

Going from `O=C(CC1CCCC1)NCCS(=O)(=O)N1CCN(c2ccccn2)CC1` to `O=C(CC1CCN(c2cccnn2)CC1)NCCO`, the INHIBITION rises from -40% to 68.96%.

First: CN(C)CCNC(=O)CC1CCN(c2cccnn2)CC1
Second: O=C(CC1CCN(c2cccnn2)CC1)NC1CCOCC1
The INHIBITION of the first is lower: -36.94% for the first, -36.08% for the second.

Compared with `COc1ccc(C(O)CNC(=O)Nc2cc(C)nn2C)cc1` (stereo not drawn), `Cn1cnc(-c2ccc(F)cc2)c1NC(=O)CCNC(=O)C(C)(C)C` is higher in INHIBITION: 34.83% for the first, 37.66% for the second.

First: c1csc(CN2CCC3(CCOCC3COCC3CC3)CC2)n1 (stereo not drawn)
Second: c1cc(CN2CCC3(CCOCC3COCC3CC3)CC2)co1 (stereo not drawn)
The INHIBITION of the first is lower: -23.51% for the first, 39.18% for the second.

Compared with `c1cc(CN2CCC3(CC2)COC(COCC2CC2)C3)co1` (stereo not drawn), `O=C1NCCCCC1NC(=O)C1(c2ccccc2)CCOCC1` (stereo not drawn) is lower in INHIBITION: 15.02% for the first, -20.35% for the second.

Compared with `Cc1cccc(C(=O)N2CC[C@H]3C[C@@H](C)O[C@@H]3C2)n1`, `Cc1ccc(-c2cc(CNC(=O)NC3CCCCNC3=O)on2)cc1` (stereo not drawn) is higher in INHIBITION: 1.29% for the first, 55.7% for the second.

Compared with `O=C(NCc1cc(-c2ccccc2)no1)NCC1CCCO1` (stereo not drawn), `Cc1ccc(-c2cc(CS(=O)(=O)NC3CCCNC3=O)on2)cc1` (stereo not drawn) is higher in INHIBITION: -3.26% for the first, 42.79% for the second.
